Screening results (PubChem)
SW480 rerep: induces DNA re-replication in SW480 colon adenocarcinoma cells. hit rate 1.8% among 340,000. SW480 DNA re-replication, Hoechst DNA content imaging, 48 h. Potency, µM (highest dose often 46.1 µM), actives largely listed as activators; further: nearly all actives have a fitted effect of over 55% in size
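Per well, 250 cells were exposed to pinned compound for 48 hr. Nuclear DNA was visualised with Hoechst (40 min, 37 C) and total object intensity recorded by fluorescence scanning.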
MCF10A rereplic: DNA re-replication induction in MCF 10a cells | MCF 10A DNA re-replication, Hoechst nuclear intensity, 48 h | Potency, µM (highest dose often 46.1 µM), most hits filed as activators | hit rate 2.9% among 350,000 | AID 624296; further: nearly all actives have a fitted effect of over 50% in size
uPA surface inh: blocks generation of uPA at the cell surface; cell surface uPA generation assay, qHTS; Potency, µM (top dose mostly 38.3 µM), usual class: inhibitors; hit rate 0.31% among 330,000; AID 540303; active means well fitted inhibition curve with a large enough effect; inconclusive means small, poorly fitted or top-dose-only effect; inactive means no such curve, though single readings can be large or run the other way; tested in mouse RAW 264.7 cells; further: nearly all actives have a fitted effect of over 55% in size
Giardia kill: Giardia lamblia killing | Giardia lamblia trophozoite viability | activity change, % at 7.66 µM, hits read low | hit rate 0.15% among 340,000; in the data active means activity change below about -80%; inconclusive means between about -30% and that limit;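 further: parasites exposed to compound for two days anaerobically before the ATP read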
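Each well holds 100 Giardia trophozoites and compound. After two days (48 hrs) at 37 deg C in anaerobic conditions, ATP is quantified by luminescence.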
Large screens that a line does not name were inactive. Most compounds without a hit are left out; they make up all but 4.3% or so of the library. Unless noted, the call rests on the fitted dose curve; in most records, active means well fitted activation curve with a large enough effect; inconclusive means small, poorly fitted or top-dose-only effect; inactive means no such curve, though single readings can be large or run the other way.

CCOC(=O)C1(CC)CC(CSc2nc3ccccc3[nH]2)OC1=O (centres undefined)	none
C/C(=N\NC(=O)c1ccccc1O)c1ccc(NC(=O)Cc2ccccc2)cc1	SW480 rerep 12µM
CC(C)c1nc(SCC(=O)Nc2cccc3ccccc23)n[nH]1	none
Cc1ccccc1C(=O)NNc1ccc(-c2csnn2)cc1	MCF10A rereplic 18µM
N#Cc1nc(-c2ccc(OCc3ccc(Cl)cc3)cc2)oc1N1CCCCC1	none (no result: SW480 rerep, MCF10A rereplic, uPA surface inh)
CN(C)S(=O)(=O)n1cc(/C=C(\NC(=O)c2ccccc2)C(=O)N2CCCC2)c2ccccc21	MCF10A rereplic inconclusive, uPA surface inh inconclusive
COc1ccc(CCN2C(=S)NC3CC2(C)Oc2ccc([N+](=O)[O-])cc23)cc1OC (centres undefined)	SW480 rerep 16µM
COc1ccc(/C=C2\CCc3c2nc2ccccc2c3C(=O)O)cc1OC	MCF10A rereplic inconclusive, uPA surface inh 3.55µM, Giardia kill inconclusive
COc1cc([N+](=O)[O-])cc(/C=N/NC(=O)Cn2nccc2C)c1O	SW480 rerep 16µM, MCF10A rereplic 18µM
Cc1cnc(C(=O)Nc2ccc(C)c(S(=O)(=O)N3CCCCCC3)c2)cn1	none
Fc1ccc(-[n+]2nc(Nc3ccccc3)sc2-c2ccc(OCc3ccccc3)cc2)cc1	MCF10A rereplic 1.3µM
CCCCn1c(-c2ccc(Cl)c(Cl)c2)nc2cc3[nH]c(=O)c(C(C)C)nc3cc21	MCF10A rereplic 15µM
COc1ccccc1C(=O)COC(=O)Cc1ccccc1F	none
CC(=O)c1ccc(N2CCN(C(=O)c3cc(S(=O)(=O)N4CCOCC4)ccc3C)CC2)cc1	none
CCSC(=O)N1c2ccc(OC)cc2C=CC1C#N (centres undefined)	SW480 rerep inconclusive, MCF10A rereplic 1.2µM
Oc1ccc(C2=NNC(=NCc3ccc4c(c3)OCO4)SC2)c(O)c1	SW480 rerep 15µM, MCF10A rereplic 12µM
CC1C(=O)C(C)C(c2ccc3c(c2)OCO3)NC1c1ccc2c(c1)OCO2 (centres undefined)	none
COc1cc(CC(=O)Nc2ccc(S(=O)(=O)Nc3ncccn3)cc2)cc(OC)c1OC	none
O=C(N/N=C/c1ccc([N+](=O)[O-])s1)c1cccc(Br)c1	SW480 rerep 10µM, MCF10A rereplic inconclusive, Giardia kill inconclusive
O=S(=O)(O)c1cc(O)c(N=Nc2ccc(O)cc2O)c2ccccc12	none
COc1cc(OC)cc(C(=O)NCc2ccc(-n3cccc3)cc2)c1	SW480 rerep inconclusive, MCF10A rereplic inconclusive
Cc1ccc2c(c1)COc1c3ccc(C(=O)NC(C)C)cc3nn1-2	uPA surface inh 7.1µM
CC(C)C[C@H](NC(=O)c1nc[nH]c1C(=O)NC1CCN(C(=O)OC(C)(C)C)CC1)C(=O)OCc1ccccc1	MCF10A rereplic inconclusive
Cc1ccc(C2=N/C(=C\c3ccc(F)cc3)C(=O)N2)cc1	SW480 rerep 14.6µM, MCF10A rereplic inconclusive
Clc1ccc2nc(-c3ccncc3)cc(-c3ccccc3)c2c1	none
COc1cc(C(Nc2ccccn2)c2ccc3ccc(C)nc3c2O)cc(OC)c1O (centres undefined)	SW480 rerep 20.6µM, MCF10A rereplic 13µM
CC(C)(C)c1ccc(C(=O)CC(=O)c2cc(Cl)ccc2O)cc1	SW480 rerep inconclusive, MCF10A rereplic inconclusive
Cc1cc(Br)c(OCc2ccc(C(=O)N/N=C/c3ccc[nH]3)cc2)c(Br)c1	SW480 rerep 3.7µM, MCF10A rereplic inconclusive, uPA surface inh 0.18µM
Cc1ccc(C(=O)c2sc3c(c2N)c(=O)[nH]c(=O)n3CCc2ccccc2)cc1	SW480 rerep inconclusive, MCF10A rereplic 9.2µM
COc1cccc(C2c3cc4c(cc3OC(NNC(N)=O)C2C)OCO4)c1O (centres undefined)	SW480 rerep 8.2µM, MCF10A rereplic 3.26µM
CC(C)c1ccc(NC(=O)c2ccc(Br)o2)cc1	none
Cc1ccc(S(=O)(=O)N2CCN(c3cc(-c4cccs4)nc4ccccc34)CC2)cc1	none (no result: SW480 rerep, MCF10A rereplic, uPA surface inh)
CCn1c2ccccc2c2cc(CN3CCN(C(=O)c4ccco4)CC3)ccc21	MCF10A rereplic inconclusive
COc1ccc(SCC(c2ccccc2)N2CCN(CC(C)C)CCC2=O)cc1 (centres undefined)	none (no result: SW480 rerep, MCF10A rereplic, uPA surface inh)
CC(C)(C)C(=O)Nc1ccc(C(=O)N/N=C/c2ccccc2OC(=O)c2ccc(Cl)cc2)cc1	SW480 rerep 2.6µM
CCCc1ccc(-c2cc(C(=O)N3CCN(c4ccccn4)CC3)c3ccccc3n2)cc1	SW480 rerep inconclusive, MCF10A rereplic inconclusive, uPA surface inh 7.1µM, Giardia kill inconclusive
CCN(CC)S(=O)(=O)c1ccc(Cl)c(NC(=S)NC(=O)C2CCCC2)c1	SW480 rerep 4.6µM, MCF10A rereplic inconclusive, uPA surface inh inconclusive
Cc1noc(C)c1C(=O)Nc1ccc(S(=O)(=O)N2CCCCC2)cc1	none
O=C(N/N=C/c1cc(Br)c(O)c(Br)c1)c1cc2c(ccc3ccccc32)o1	SW480 rerep inconclusive, MCF10A rereplic 8.2µM
CCOc1cc(CNn2cn[nH]c2=S)cc(Cl)c1OCc1ccccc1F	SW480 rerep inconclusive
O=C1C(Nc2ccc(O)cc2)=C/C(=N/S(=O)(=O)c2cccs2)c2ccccc21	SW480 rerep 5.17µM, MCF10A rereplic inconclusive
COC(=O)C(=Cc1ccccc1[N+](=O)[O-])C(=O)OC	SW480 rerep inconclusive, MCF10A rereplic 23.1µM, uPA surface inh inconclusive
Cc1ccccc1OCCc1c(C)[nH]c(=S)[nH]c1=O	SW480 rerep 3.7µM, MCF10A rereplic inconclusive
O=C1N/C(=C\c2ccccc2)c2ccccc21	SW480 rerep inconclusive, MCF10A rereplic 18.4µM, uPA surface inh inconclusive
O=C1OCCN1C(=O)[C@H]1[C@H](c2ccc(Cl)cc2)C(c2ccc(F)cc2)=NN1c1ccccc1	SW480 rerep inconclusive, MCF10A rereplic 3.7µM
COc1ccc2c3n([n+]([O-])c2c1)CCN=C3c1ccc(Cl)cc1	Giardia kill inconclusive
O=C(CSc1ncnc2ccccc12)Nc1ccc2c(c1)OCO2	MCF10A rereplic inconclusive, Giardia kill inconclusive
CCOc1ccc(CN(C)C(C)C(=O)NCCc2ccc(F)cc2)cc1 (centres undefined)	none
COc1cc(C(=O)N2CCN(C(=O)c3cc(-c4ccc(Br)cc4)n[nH]3)CC2)cc(OC)c1OC	MCF10A rereplic inconclusive
CC(N)C(=O)NCC(=O)NC1CSSCC(C(=O)O)NC(=O)C(CO)NC(=O)C(C(C)O)NC(=O)C(Cc2ccccc2)NC(=O)C(C(C)O)NC(=O)C(CCCCN)NC(=O)C(Cc2c[nH]c3ccccc23)NC(=O)C(Cc2ccccc2)NC(=O)C(Cc2ccccc2)NC(=O)C(CC(N)=O)NC(=O)C(CCCCN)NC1=O (centres undefined)	none (no result: uPA surface inh, Giardia kill)
C/C(=N\NC(=O)c1nnn(-c2nonc2N)c1-c1ccccc1)c1ccccc1O	SW480 rerep 0.82µM, MCF10A rereplic 15µM
CCCCC[C@@H](/C=C/C1C(=O)C=C[C@H]1C/C=C\CCCC(=O)OC)OC(C)=O (some centres undefined)	MCF10A rereplic 18µM, uPA surface inh inconclusive
Cc1ccc(Cl)cc1N1CCN(C(=O)c2ccccc2SCC(=O)N2CCCC2)CC1	none
CCc1ccccc1NC(=O)Nc1ccc(F)cc1F	none
Cc1cccc(C)c1OCCn1c(CCNC(=O)C2CCCCC2)nc2ccccc21	none (no result: SW480 rerep, MCF10A rereplic, uPA surface inh)
CCCN1CNc2c(c(=O)[nH]c(=S)n2CCc2ccc(OC)cc2)C1	none (no result: SW480 rerep, MCF10A rereplic, uPA surface inh)
O=C(COc1ccccc1Cl)Nc1ccc(S(=O)(=O)Nc2ccccn2)cc1	none
COc1cccc(C(c2cccc(OC)c2)c2ccccc2C(=O)O)c1	none
CCCCCCCCOc1ccc(C(=O)O)cc1	none
